# According to paper PMC7862700, “An all-to-all approach to the identification of sequence-specific readers for epigenetic DNA modifications on cytosine”:
# Columns and labels:
# Assay in all cases: DAPPL (digital affinity profiling via proximity ligation, sequencing); 10 mM Tris-HCl pH 7.5, 50 mM NaCl, 1 mM DTT, 4% glycerol, room temperature, 30 min; GST-TFs on glutathione beads, 16-mer random dsDNA library, 0.1% formaldehyde crosslink after washing; high values mean tight binding
# FLI1 = molecular target: T1, FLI1 (Homo sapiens, UniProt Q01543 1-452); conditions: protein: recombinant; tags: N-terminal GST; dsDNA, one strand shown
# T1 sequence: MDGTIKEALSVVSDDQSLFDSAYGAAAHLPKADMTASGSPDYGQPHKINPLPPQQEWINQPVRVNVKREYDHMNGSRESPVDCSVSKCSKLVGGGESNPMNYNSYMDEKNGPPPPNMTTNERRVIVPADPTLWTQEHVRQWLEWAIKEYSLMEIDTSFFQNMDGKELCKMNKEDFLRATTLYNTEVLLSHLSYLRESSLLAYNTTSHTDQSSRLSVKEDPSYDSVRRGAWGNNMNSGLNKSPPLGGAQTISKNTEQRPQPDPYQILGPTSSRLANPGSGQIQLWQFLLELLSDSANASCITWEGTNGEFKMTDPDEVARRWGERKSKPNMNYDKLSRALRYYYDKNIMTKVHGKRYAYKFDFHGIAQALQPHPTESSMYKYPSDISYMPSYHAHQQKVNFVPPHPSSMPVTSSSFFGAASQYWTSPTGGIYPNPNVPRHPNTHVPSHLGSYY
# How it was run: (§1)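 Binding signal is given per hexamer as its read frequency for a factor divided by its frequency in the tag-only sample. GST-fused human transcription factors were expressed in yeast, captured on glutathione beads, barcoded with DNA and pooled with that sample, then incubated with 200 nmole of a 16-mer random double-stranded DNA library in Tris/NaCl/DTT/glycerol buffer for 30 min at room temperature. The pools were then washed, crosslinked, proximity-ligated, amplified by PCR and sequenced on an Illumina NextSeq500.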
# ELK1 = molecular target: T2, ELK1 (Homo sapiens, UniProt P19419 1-428); conditions: protein: recombinant; tags: N-terminal GST; dsDNA, one strand shown
# T2 sequence: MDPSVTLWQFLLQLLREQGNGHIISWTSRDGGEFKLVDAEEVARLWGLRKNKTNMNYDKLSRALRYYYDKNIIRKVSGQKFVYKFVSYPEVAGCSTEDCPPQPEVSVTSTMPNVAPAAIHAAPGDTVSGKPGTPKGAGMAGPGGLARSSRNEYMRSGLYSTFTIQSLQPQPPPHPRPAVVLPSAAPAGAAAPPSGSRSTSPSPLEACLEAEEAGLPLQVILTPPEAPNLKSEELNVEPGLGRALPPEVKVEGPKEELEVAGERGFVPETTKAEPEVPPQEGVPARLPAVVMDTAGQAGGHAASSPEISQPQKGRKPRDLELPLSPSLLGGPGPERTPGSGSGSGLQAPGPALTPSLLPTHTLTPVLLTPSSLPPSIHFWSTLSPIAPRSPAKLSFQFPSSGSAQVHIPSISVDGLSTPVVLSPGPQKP
# How it was run: as §1
# GABPA = molecular target: T3, GABPA (Homo sapiens, UniProt Q06546 1-454); conditions: protein: recombinant; tags: N-terminal GST; dsDNA, one strand shown
# T3 sequence: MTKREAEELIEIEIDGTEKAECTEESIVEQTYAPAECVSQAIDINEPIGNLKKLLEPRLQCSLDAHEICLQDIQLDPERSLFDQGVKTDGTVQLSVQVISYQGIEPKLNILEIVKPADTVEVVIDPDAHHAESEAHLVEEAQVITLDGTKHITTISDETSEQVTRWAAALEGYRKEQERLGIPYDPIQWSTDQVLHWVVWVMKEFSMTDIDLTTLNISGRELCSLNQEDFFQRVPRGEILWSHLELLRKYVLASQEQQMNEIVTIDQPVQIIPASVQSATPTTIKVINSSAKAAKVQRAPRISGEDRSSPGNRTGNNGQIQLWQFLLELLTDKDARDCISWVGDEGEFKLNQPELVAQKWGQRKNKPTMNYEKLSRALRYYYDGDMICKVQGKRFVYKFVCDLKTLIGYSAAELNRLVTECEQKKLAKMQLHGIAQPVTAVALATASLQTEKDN
# How it was run: as §1
# ERG = molecular target: T4, ERG (Homo sapiens, UniProt P11308 1-479); conditions: protein: recombinant; tags: N-terminal GST; dsDNA, one strand shown
# T4 sequence: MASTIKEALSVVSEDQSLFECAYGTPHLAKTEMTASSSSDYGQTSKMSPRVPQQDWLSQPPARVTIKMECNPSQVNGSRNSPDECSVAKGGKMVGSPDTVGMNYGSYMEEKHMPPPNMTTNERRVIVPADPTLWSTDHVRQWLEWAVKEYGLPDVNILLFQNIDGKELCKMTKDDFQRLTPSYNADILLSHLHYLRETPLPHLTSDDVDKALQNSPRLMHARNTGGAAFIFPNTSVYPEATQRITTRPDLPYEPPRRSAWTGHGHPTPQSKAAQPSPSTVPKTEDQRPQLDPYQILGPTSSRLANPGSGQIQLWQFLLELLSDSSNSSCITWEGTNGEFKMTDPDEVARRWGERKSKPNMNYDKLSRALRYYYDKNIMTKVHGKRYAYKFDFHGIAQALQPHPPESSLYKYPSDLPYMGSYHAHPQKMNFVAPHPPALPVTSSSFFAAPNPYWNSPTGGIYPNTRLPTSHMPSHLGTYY
# How it was run: as §1
# ELF1 = ELF1 (Homo sapiens, UniProt P32519 1-619); conditions: protein: recombinant; tags: N-terminal GST; dsDNA, one strand shown
# How it was run: as §1
# EHF = molecular target: T5, EHF (Homo sapiens, UniProt Q9NZC4 1-300); conditions: protein: recombinant; tags: N-terminal GST; dsDNA, one strand shown
# T5 sequence: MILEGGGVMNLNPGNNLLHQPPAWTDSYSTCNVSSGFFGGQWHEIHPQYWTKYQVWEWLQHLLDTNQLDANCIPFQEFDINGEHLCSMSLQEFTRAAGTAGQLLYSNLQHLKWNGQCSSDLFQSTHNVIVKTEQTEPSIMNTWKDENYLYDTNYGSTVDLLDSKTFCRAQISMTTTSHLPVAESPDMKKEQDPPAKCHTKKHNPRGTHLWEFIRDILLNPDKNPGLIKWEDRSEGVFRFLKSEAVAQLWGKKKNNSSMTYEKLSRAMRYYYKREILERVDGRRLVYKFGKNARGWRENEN
# How it was run: as §1
# SPI1 = SPI1 (Homo sapiens, UniProt P17947 1-270); conditions: protein: recombinant; tags: N-terminal GST; dsDNA, one strand shown
# How it was run: as §1
# SPIB = SPIB (Homo sapiens, UniProt Q01892 1-262); conditions: protein: recombinant; tags: N-terminal GST; dsDNA, one strand shown
# How it was run: as §1
# ELK3 = molecular target: T6, ELK3 (Homo sapiens, UniProt P41970 1-407); conditions: protein: recombinant; tags: N-terminal GST; dsDNA, one strand shown
# T6 sequence: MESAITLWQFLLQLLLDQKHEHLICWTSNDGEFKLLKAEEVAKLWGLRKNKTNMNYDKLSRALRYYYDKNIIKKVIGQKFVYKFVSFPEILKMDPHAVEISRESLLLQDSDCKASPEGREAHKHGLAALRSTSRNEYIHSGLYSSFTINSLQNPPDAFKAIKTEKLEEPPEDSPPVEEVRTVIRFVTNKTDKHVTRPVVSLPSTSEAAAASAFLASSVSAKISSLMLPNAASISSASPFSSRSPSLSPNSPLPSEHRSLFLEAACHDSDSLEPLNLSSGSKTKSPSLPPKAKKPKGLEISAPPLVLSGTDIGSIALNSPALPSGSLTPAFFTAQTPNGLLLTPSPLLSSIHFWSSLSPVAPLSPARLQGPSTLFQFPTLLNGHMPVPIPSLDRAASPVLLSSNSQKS
# How it was run: as §1
# FEV = molecular target: T7, FEV (Homo sapiens, UniProt Q99581 1-238); conditions: protein: recombinant; tags: N-terminal GST; dsDNA, one strand shown
# T7 sequence: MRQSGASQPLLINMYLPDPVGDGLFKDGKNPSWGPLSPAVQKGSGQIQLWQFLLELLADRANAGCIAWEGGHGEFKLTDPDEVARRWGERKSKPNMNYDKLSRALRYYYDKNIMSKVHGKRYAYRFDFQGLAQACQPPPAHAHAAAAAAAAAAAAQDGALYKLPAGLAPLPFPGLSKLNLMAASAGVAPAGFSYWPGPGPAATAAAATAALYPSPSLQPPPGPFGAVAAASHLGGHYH
# How it was run: as §1
# ETV5 = ETV5 (Homo sapiens, UniProt P41161 1-510); conditions: protein: recombinant; tags: N-terminal GST; dsDNA, one strand shown
# How it was run: as §1
# HSF1 = HSF1 (Homo sapiens, UniProt Q00613 1-529); conditions: protein: recombinant; tags: N-terminal GST; chain copies: 3; dsDNA, one strand shown
# How it was run: as §1
# SPIC = molecular target: T8, SPIC (Homo sapiens, UniProt Q8N5J4 1-248); conditions: protein: recombinant; tags: N-terminal GST; dsDNA, one strand shown
# T8 sequence: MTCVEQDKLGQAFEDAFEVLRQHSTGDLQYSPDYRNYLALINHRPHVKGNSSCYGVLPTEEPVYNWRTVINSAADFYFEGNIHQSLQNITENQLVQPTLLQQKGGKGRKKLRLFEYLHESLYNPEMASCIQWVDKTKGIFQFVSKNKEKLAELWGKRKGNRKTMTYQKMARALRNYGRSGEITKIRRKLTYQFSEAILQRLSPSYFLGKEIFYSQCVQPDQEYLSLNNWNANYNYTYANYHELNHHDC
# How it was run: as §1
# ELF4 = ELF4 (Homo sapiens, UniProt Q99607 1-663); conditions: protein: recombinant; tags: N-terminal GST; dsDNA, one strand shown
# How it was run: as §1
# ELK4 = molecular target: T9, ELK4 (Homo sapiens, UniProt P28324-2 1-405); conditions: protein: recombinant; tags: N-terminal GST; dsDNA, one strand shown
# T9 sequence: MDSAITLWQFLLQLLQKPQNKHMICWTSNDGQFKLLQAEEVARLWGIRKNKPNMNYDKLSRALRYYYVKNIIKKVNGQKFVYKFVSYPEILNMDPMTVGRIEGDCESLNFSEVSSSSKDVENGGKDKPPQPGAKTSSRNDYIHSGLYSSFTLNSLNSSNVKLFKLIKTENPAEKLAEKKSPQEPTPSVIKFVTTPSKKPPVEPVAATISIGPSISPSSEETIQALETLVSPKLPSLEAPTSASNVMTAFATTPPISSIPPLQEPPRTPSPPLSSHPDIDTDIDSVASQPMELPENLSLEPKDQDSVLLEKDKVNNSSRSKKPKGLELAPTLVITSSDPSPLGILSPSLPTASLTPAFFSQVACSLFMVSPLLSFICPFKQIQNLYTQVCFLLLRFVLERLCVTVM
# How it was run: as §1
# ETV2 = molecular target: T10, ETV2 (Homo sapiens, UniProt O00321 1-342); conditions: protein: recombinant; tags: N-terminal GST; dsDNA, one strand shown
# T10 sequence: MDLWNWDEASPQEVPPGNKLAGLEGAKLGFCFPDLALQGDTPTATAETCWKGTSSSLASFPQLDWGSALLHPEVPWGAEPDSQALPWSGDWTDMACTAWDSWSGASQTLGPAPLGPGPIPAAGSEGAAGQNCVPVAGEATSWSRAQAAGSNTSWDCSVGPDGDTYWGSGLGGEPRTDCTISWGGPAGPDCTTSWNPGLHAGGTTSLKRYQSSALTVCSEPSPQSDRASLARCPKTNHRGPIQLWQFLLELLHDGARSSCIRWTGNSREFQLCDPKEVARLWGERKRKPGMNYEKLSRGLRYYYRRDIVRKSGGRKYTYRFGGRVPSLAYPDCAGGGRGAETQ
# How it was run: as §1
# ELF3 = molecular target: T11, ELF3 (Homo sapiens, UniProt P78545 1-371); conditions: protein: recombinant; tags: N-terminal GST; dsDNA, one strand shown
# T11 sequence: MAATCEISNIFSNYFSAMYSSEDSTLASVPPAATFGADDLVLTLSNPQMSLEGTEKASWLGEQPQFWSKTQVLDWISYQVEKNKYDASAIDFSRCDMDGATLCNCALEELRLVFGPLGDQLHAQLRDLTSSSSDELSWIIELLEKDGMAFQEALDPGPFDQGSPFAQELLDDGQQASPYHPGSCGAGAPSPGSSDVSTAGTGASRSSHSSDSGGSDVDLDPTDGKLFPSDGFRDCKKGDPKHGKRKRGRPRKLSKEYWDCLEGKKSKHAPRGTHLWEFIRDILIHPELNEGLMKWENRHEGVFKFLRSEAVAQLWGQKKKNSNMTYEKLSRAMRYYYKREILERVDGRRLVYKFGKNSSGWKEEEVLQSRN
# How it was run: as §1
# CRX = CRX (Homo sapiens, UniProt O43186 1-299); conditions: protein: recombinant; tags: N-terminal GST; dsDNA, one strand shown
# How it was run: as §1
# ETV1 = ETV1 (Homo sapiens, UniProt P50549 1-477); conditions: protein: recombinant; tags: N-terminal GST; dsDNA, one strand shown
# How it was run: as §1
# Sequence of ETV1 (P50549 whole entry): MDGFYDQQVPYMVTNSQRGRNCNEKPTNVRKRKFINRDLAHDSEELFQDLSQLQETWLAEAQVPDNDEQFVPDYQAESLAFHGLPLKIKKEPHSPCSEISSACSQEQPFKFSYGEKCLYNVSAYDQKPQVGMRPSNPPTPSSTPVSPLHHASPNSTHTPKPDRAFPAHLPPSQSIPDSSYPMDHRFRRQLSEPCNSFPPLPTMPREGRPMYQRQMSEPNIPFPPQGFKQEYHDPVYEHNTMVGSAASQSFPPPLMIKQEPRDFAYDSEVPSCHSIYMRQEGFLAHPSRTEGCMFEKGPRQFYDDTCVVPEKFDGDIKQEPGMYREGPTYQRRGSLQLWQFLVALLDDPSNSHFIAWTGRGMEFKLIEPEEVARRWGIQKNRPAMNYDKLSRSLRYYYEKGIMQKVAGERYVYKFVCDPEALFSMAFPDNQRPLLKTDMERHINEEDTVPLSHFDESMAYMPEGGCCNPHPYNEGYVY
# Sequence of HSF1 (Q00613 whole entry): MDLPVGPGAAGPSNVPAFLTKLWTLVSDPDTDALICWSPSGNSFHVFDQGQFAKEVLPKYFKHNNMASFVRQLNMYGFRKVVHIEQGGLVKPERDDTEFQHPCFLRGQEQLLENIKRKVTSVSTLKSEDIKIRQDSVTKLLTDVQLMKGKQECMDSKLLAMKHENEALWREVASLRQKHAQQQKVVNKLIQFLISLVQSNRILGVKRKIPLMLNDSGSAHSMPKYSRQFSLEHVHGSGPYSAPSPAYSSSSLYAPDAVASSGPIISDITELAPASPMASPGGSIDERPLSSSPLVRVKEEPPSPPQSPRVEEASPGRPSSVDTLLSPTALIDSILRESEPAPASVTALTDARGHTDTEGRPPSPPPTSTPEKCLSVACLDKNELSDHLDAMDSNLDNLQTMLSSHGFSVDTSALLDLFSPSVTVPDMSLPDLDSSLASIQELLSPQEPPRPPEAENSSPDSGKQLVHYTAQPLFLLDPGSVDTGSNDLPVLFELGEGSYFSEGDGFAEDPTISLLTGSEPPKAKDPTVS
# Sequence of ELF4 (Q99607 whole entry): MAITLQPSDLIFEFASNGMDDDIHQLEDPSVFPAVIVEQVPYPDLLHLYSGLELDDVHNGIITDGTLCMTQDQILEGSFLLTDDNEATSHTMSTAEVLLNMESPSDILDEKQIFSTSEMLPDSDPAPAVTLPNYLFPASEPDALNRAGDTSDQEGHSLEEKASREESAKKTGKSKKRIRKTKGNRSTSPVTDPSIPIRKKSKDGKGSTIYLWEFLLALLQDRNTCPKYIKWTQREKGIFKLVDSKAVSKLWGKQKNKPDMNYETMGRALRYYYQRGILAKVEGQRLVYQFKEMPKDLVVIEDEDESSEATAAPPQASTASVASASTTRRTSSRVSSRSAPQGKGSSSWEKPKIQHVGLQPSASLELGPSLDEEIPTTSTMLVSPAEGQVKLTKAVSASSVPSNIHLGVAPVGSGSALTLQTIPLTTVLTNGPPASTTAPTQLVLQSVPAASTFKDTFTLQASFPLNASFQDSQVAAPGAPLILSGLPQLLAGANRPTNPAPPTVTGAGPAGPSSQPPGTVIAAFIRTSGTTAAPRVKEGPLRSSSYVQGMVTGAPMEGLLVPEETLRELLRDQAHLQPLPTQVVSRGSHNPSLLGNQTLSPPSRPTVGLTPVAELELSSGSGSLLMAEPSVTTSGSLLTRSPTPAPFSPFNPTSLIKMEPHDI
# Sequence of ETV5 (P41161 whole entry): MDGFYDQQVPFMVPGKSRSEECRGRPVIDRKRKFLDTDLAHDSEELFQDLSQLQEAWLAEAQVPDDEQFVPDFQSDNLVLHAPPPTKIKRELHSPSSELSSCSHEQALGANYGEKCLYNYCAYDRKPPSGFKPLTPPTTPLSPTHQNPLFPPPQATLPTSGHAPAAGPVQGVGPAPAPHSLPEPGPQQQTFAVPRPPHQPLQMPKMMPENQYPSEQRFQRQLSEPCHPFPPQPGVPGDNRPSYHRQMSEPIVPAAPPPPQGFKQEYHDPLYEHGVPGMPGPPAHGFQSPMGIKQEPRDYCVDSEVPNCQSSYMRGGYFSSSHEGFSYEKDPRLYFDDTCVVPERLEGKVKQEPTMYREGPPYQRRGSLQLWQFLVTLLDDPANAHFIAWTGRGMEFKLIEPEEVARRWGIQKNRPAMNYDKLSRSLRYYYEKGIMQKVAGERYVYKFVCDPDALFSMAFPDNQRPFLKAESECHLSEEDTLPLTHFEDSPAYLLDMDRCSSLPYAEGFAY
# Sequence of ELF1 (P32519 whole entry): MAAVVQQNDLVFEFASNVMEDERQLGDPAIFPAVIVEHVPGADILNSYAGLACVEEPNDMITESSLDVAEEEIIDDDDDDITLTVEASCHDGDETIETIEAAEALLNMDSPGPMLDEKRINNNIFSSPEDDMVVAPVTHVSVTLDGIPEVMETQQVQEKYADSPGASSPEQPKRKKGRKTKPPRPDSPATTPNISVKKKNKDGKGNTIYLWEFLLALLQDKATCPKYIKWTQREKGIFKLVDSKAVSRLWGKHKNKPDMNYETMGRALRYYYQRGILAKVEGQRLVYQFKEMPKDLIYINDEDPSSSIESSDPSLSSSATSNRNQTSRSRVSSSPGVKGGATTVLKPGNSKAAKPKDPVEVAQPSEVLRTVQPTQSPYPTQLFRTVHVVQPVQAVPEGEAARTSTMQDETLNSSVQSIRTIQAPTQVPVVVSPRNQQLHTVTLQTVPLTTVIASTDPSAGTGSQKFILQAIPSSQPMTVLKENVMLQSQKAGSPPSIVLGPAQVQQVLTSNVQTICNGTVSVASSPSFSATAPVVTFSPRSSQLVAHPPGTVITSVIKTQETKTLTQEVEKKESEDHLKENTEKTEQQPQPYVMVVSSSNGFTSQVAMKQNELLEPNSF
# Sequence of SPIB (Q01892 whole entry): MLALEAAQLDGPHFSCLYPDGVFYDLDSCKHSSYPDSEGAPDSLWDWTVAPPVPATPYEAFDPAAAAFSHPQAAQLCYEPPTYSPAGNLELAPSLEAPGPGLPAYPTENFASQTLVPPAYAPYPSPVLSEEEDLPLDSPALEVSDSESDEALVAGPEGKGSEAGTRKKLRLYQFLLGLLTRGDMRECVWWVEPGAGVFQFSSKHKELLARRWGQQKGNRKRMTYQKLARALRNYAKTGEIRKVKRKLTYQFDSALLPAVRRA
# Sequence of CRX (O43186 whole entry): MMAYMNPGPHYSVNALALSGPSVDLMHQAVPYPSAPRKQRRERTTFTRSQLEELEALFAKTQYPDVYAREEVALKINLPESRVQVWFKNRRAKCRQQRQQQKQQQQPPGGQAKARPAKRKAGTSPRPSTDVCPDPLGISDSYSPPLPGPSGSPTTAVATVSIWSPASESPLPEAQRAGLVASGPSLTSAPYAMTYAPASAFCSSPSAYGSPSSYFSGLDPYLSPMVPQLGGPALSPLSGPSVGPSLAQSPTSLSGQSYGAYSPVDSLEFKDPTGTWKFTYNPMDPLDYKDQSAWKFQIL
sequence,measurement,setting,value
TTGGTT,binding signal,FLI1,"1.51 fold enrichment (6-mer frequency, TF over GST control)"
same,binding signal,ELK1,"1.38 fold enrichment (6-mer frequency, TF over GST control)"
same,binding signal,GABPA,"1.45 fold enrichment (6-mer frequency, TF over GST control)"
same,binding signal,ERG,"1.37 fold enrichment (6-mer frequency, TF over GST control)"
same,binding signal,ELF1,"1.39 fold enrichment (6-mer frequency, TF over GST control)"
same,binding signal,EHF,"1.4 fold enrichment (6-mer frequency, TF over GST control)"
same,binding signal,SPI1,"1.43 fold enrichment (6-mer frequency, TF over GST control)"
same,binding signal,SPIB,"1.47 fold enrichment (6-mer frequency, TF over GST control)"
same,binding signal,ELK3,"1.43 fold enrichment (6-mer frequency, TF over GST control)"
same,binding signal,FEV,"1.31 fold enrichment (6-mer frequency, TF over GST control)"
same,binding signal,ETV5,"1.44 fold enrichment (6-mer frequency, TF over GST control)"
same,binding signal,HSF1,"1.18 fold enrichment (6-mer frequency, TF over GST control)"
same,binding signal,SPIC,"1.47 fold enrichment (6-mer frequency, TF over GST control)"
same,binding signal,ELF4,"1.42 fold enrichment (6-mer frequency, TF over GST control)"
same,binding signal,ELK4,"1.32 fold enrichment (6-mer frequency, TF over GST control)"
same,binding signal,ETV2,"1.29 fold enrichment (6-mer frequency, TF over GST control)"
same,binding signal,ELF3,"1.23 fold enrichment (6-mer frequency, TF over GST control)"
same,binding signal,CRX,"1.29 fold enrichment (6-mer frequency, TF over GST control)"
same,binding signal,ETV1,"1.4 fold enrichment (6-mer frequency, TF over GST control)"
